This is part of a sample that, as a whole, favours compounds with a hit. Of some 83,000 tested, about 20% had one in any assay.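 Method: cells in 96-well plates; compound added at one concentration; 48 h incubation; percent growth measured; values under 10 scored active.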 Active and inactive are the calls of the source.

The assay has as its system HS 578T breast. In words: NCI-60 one-dose screen, 48 h (100 = growth as untreated, 0 = no growth, -100 = all killed). The note with it: 10 µM unless noted. The protocol:
Growth inhibition of the HS 578T human tumor cell line is measured as a screen for anti-cancer activity. Cells are grown in 96 well plates and exposed to the test compound for 48 hours. Compounds are tested at a single concentration, which is 10^-5 M for most compounds. The reported endpoint is percent growth (GI% or GIPRCNT), where numbers from 0 - 100% represent growth inhibition, and numbers from -100% - 0 represent cell death. For example, a value of 40 represents 60% growth inhibition. A value of 0 means no net growth occurred over the course of the experiment. A value of -40 indicates 40% of cells at the beginning of the experiment died by the end of the experiment. A value of -100 means all cells are dead at the end of the experiment.
NCI-60 Human Tumor Cell Lines Screen was performed using the standard one-dose NCI protocol, which is described in more detail at https://dtp.cancer.gov/discovery_development/nci-60/default.htm.
Compounds with GIPRCNT values below 10 were considered active. Activity score was based on GIPRCNT using the following formula: […]
Score is 0 for GIPRCNT values of 100 or above, 50 for GIPRCNT values of 0, and 100 for GIPRCNT values of -100.
For `O=Nc1ccc(NC(=O)Nc2ccc([N+](=O)[O-])cc2)cc1`, the growth is 91.6% (inactive).

For `CCC(C)(C)c1ccc(Nc2ccc(Nc3ccc(C(C)(C)CC)cc3)cc2)cc1`, the growth is 88.9% (inactive).

Turning to `COc1ccc(-c2nc3c(c(-c4ccc(Cl)cc4)nn3-c3ccccc3)c(-c3ccccc3)c2C#N)cc1`, the growth was 114% (inactive). With `COC(=O)c1nc(-c2ccccc2)oc1S(=O)(=O)N1CCCC(C)C1` (stereo not given), the growth was 104% (inactive). The same measure for `Cc1ccc2c(c1)nc(C)n2-c1ncnc2c1CC(C)c1cc(O)ccc1N2C` (stereo not given): 34.7% (inactive); for `COc1ccc(/C=C2\c3cc(OC)c(OC)c(OC)c3CC[C@@H]2O)cc1F`: 37.3% (inactive); for `O=C(Nc1cccnc1Nc1ccccc1)c1cn(Cc2cccc(Oc3ccccc3)c2)nn1`: 40.8% (inactive). In the case of `c1ccc(-c2nc3ccccc3[nH]2)c(OCCCCCOc2ccccc2-c2nc3ccccc3[nH]2)c1` it was 89% (inactive); in that of `Nc1nc(N)c2c(n1)NC(c1cccc(Nc3ccnc4cc(C(F)(F)F)ccc34)c1)CC(c1ccc3c(c1)OCO3)=N2` (stereo not given), 66.9% (inactive).

On to `Nc1cc(C(=O)O)cc(-n2c(O)c(C=C3N=c4ccccc4=N3)sc2=S)c1`, for which the growth was 103% (inactive). In the case of `CCOC(=O)c1cn2ncnc(Oc3ccc(NC(=O)NC4CC4)c(Cl)c3)c2c1C` it was 100% (inactive). In the case of `c1cc(OCCN2CCCC2)ccc1CNc1ccc2nc(CCC3CCCCC3)[nH]c2c1` it was 44.1% (inactive). Turning to `CC(C)(Sc1cc(C(C)(C)C)c(O)c(C(C)(C)C)c1)Sc1cc(C(C)(C)C)c(OC(=O)CCC(=O)O)c(C(C)(C)C)c1`, the growth is 67.4% (inactive).

Regarding `CN1c2ccccc2S(=O)(=O)n2c(SCC(=O)Nc3nc4ccc(F)cc4s3)nnc21`, the growth was 80.4% (inactive). In the case of `CC1=C(Cl)C(=O)c2cc(C)ccc2C1=O`, the growth was 104% (inactive). As for `COCCn1cc(-c2csc(-c3c[nH]c4ccccc34)n2)c2cccnc21`, the growth was 57.4% (inactive). `O=c1oc2c(cnc3ccccc32)cc1-c1cccc(Cl)c1`: the growth is 105% (inactive). `CC1(/C=C/c2ccc(-c3ccccc3)cc2)CCn2cnc3ncnc(c32)N1O` (stereo not given): the growth is 55.5% (inactive).

Consider `CC/C(=C(\c1ccc(Cl)cc1)c1ccc(OCCN2CCCCC2)cc1)c1ccc(O)cc1`, for which the growth was 46.5% (inactive). For `Cc1cc(=O)n(C(=S)Nc2ccc(Cl)cc2)c2cc(O)ccc12`, the growth was 109% (inactive). In the case of `O=[N+]([O-])c1ccccc1Nc1ccc2ccccc2c1` it was 72.5% (inactive); in that of `CC(=O)c1sc(-c2ccc(F)cc2)cc1O`, 117% (inactive). Regarding `Cc1ccc(C(=O)c2ccc(CC(=O)N/N=C/c3cccc(O)c3O)n2C)cc1`, the growth was 87.4% (inactive). In the case of `CC(C)CCC[C@@H](C)[C@H]1CC[C@H]2[C@@H]3CC=C4c5sc(Nc6cc(C(F)(F)F)cc(C(F)(F)F)c6)nc5CC[C@]4(C)[C@H]3CC[C@]12C` it was 102% (inactive); in that of `O=C(Nc1ncc(Cc2ccccc2)s1)c1sc2ccccc2c1Cl`, 13.5% (inactive). In the case of `CCN(CC)CCCC(Cc1ccccc1)Nc1c2ccc(Cl)cc2nc2ccc(OC)cc12` (stereo not given) it was 52.2% (inactive); in that of `C#Cc1cccc(Nc2ncnc3cc(NC(=O)CCl)ccc23)c1`, -2.33% (active). With `c1cc(OCCN2CCCCC2)ccc1CNc1ccc2nc(CCC3CCCCC3)[nH]c2c1`, the growth was 45.8% (inactive). In the case of `COc1ccc(-c2cc(-c3cn(-c4cccc(Cl)c4)nc3-c3ccc(OC)cc3)on2)cc1` it was 96.3% (inactive); in that of `COc1cc2ncnc(Nc3ccc(F)c(Cl)c3)c2cc1OCC(=O)N1CCOCC1`, 96.7% (inactive); in that of `N#Cc1ccccc1-c1ccc(CN2C(=O)S/C(=C\c3ccc(Br)cc3)C2=O)cc1`, 92.3% (inactive). In the case of `Cc1cc(NCCCNc2ccnc3cc(Cl)ccc23)nc(Nc2ccc(C(=O)N3CCCCC3)cc2)n1` it was 85.3% (inactive). As to `Cc1nc([P+](c2ccccc2)(c2ccccc2)c2ccccc2)c(N2CCCCC2)o1`, the growth is 27.9% (inactive). The same measure for `COc1cc(/C=C/C(=O)c2cc(OC)c(OC)c(OC)c2)ccc1Oc1nc2c(c(=O)n(C)c(=O)n2C)n1C`: 26.7% (inactive).

As to `CCOC(=O)C(CCN(C)C)c1ccccc1` (stereo not given), the growth is 98% (inactive). Regarding `Cc1ccc2cnc(N)c(C#Cc3cc(C(=O)Nc4ccc(CN5CCN(C)CC5)c(C(F)(F)F)c4)cnc3C)c2c1`, the growth was -12.4% (active).

In the case of `COC(=O)[C@@]1(C)CC[C@]2(C)CC[C@]3(C)C4=CC=C5C(=CC(=O)C(O)=C5C)[C@]4(C)[C@@H](O)C[C@@]3(C)[C@@H]2C1`, the growth is 27.4% (inactive). As for `CC[C@H](Nc1nc(N)nc(C)c1C#N)c1nc2cccc(CN(C)c3ncc(C(=O)NO)cn3)c2c(=O)n1-c1ccccc1`, the growth is 8.03% (active). Regarding `C=C(c1ccc(C(=O)O)c(F)c1)c1cc2c(cc1C)C(C)(C)CCC2(C)C`, the growth was 59.6% (inactive). In the case of `[N-]=[N+]=NCC1OC(n2cnc3c(NC(=O)Nc4ccccc4)ncnc32)C2OC(=O)CC12` (stereo not given) it was 112% (inactive).

The values above are taken from PubChem BioAssay (NCI).
